These results are taken from PubChem BioAssay (NCI).

Common to all, as to assay: NCI-60 one-dose screen, 48 h (100 = growth as untreated, 0 = no growth, -100 = all killed)
One assay has as its system T-47D breast. Particulars: 10 µM.
In a further assay the test system is BT-549 breast. Particulars: 10 µM unless noted.
A further assay concerns MDA-MB-435 melanoma. The settings on record: 10 µM unless noted.
The test system of another assay is SW-620 colon. Particulars: 10 µM unless noted.
The test system of a further assay is MCF7 breast. The settings on record: 10 µM unless noted.
A further assay relates to HCT-116 colon. The settings on record: 10 µM unless noted.
The next assay deals with HCC-2998 colon. The settings on record: 10 µM unless noted.
Another assay relates to KM12 colon. Particulars: 10 µM unless noted.

The structures appear in SMILES notation. This is part of a sample that, as a whole, favours compounds with a hit. Of some 83,000 tested, about 20% had one in any assay.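 Values shown are percent growth following 48 h exposure of cells in 96-well plates to a single concentration of compound; below 10 was considered active.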 Unmarked numbers belong to inactive results. Activity calls are given as the source filed them.

Take `COc1cc2oc(-c3ccc(O)cc3)cc(=O)c2c(O)c1I`: the growth in the assay on T-47D breast is 93.1%; in the assay on BT-549 breast it was 96.2%; in the assay with MDA-MB-435 melanoma, 101%; in the assay with SW-620 colon it was 109%; in the assay with MCF7 breast it was 79%; with HCT-116 colon it was 104%. Further, the growth was 105% with HCC-2998 colon and 96.5% in the assay with KM12 colon.

For `Cc1nc(-c2ccccc2)cc2c(O)c(C(=O)N/N=C/Cc3ccccc3)[nH]c(=O)c12`, the growth was 104% in the assay with T-47D breast; 105% in the assay on BT-549 breast; 118% in the assay with MDA-MB-435 melanoma; 107% with SW-620 colon; 98.5% in the assay on MCF7 breast; 101% with HCT-116 colon. In addition, the growth with HCC-2998 colon is 95.4%; in the assay on KM12 colon, 115%.

On to `Clc1ccc(C2=Nc3cccc4cccc(c34)N2)cc1Cl`, for which the growth is 42.2% in the assay on T-47D breast; 74.2% in the assay with BT-549 breast; 114% in the assay with MDA-MB-435 melanoma; 99% in the assay on SW-620 colon; 50.2% in the assay with MCF7 breast; 93% in the assay on HCT-116 colon. The growth is 104% with HCC-2998 colon and 99.9% in the assay with KM12 colon.

Consider `COC(=O)[C@@H]1CCCN1C(=O)[C@@H]1CCCN1C(=O)[C@@H](Cc1c[nH]c2ccccc12)NC(=S)Nc1cc(C(F)(F)F)cc(C(F)(F)F)c1`, for which the growth was 32.8% with T-47D breast; 82.4% in the assay with BT-549 breast; 5.44% (active) in the assay on MDA-MB-435 melanoma; 50.3% in the assay on SW-620 colon; 25.9% in the assay with MCF7 breast; 34% in the assay with HCT-116 colon. The growth is 35.4% in the assay with HCC-2998 colon and 66.2% with KM12 colon.

For `COc1ccc(/C=C2\CN(Cc3cn(CCCNc4ccnc5cc(Cl)ccc45)nn3)C/C(=C\c3ccc(OC)c(OC)c3)C2=O)cc1OC`, the growth with T-47D breast is 49.5%; in the assay with BT-549 breast, -56.1% (active); in the assay with MDA-MB-435 melanoma it was -28.9% (active); with SW-620 colon it was -16.7% (active); in the assay on MCF7 breast, 36.9%; with HCT-116 colon, -64.6% (active). The growth was -87% (active) with HCC-2998 colon and -64% (active) in the assay with KM12 colon.

For `Cn1c2c(cc(S(=O)(=O)c3ccccc3)c1=O)CCc1c-2cnn1-c1ccccc1Cl`, the growth in the assay on T-47D breast is 68%; in the assay on BT-549 breast, 101%; in the assay on MDA-MB-435 melanoma, 100%; in the assay with SW-620 colon, 116%; in the assay with MCF7 breast it was 96.2%; in the assay on HCT-116 colon, 109%. Besides, the figures for the growth in the assay with HCC-2998 colon and in the assay with KM12 colon were 118% and 112%, respectively.

Take `O=c1ccc2ccccc2o1`: the growth in the assay on T-47D breast was 116%; in the assay with BT-549 breast, 87.1%; in the assay on MDA-MB-435 melanoma it was 102%; in the assay on SW-620 colon it was 105%; in the assay with MCF7 breast, 98.3%; in the assay on HCT-116 colon it was 104%. Further, the growth was 106% in the assay on HCC-2998 colon and 99.1% with KM12 colon.

For the molecule `O=C1CN2CCC1C/C2=C\c1ccnc2c(Cl)cccc12` (stereo unspecified), the growth with T-47D breast was 93.6%; in the assay with BT-549 breast it was 108%; in the assay with MDA-MB-435 melanoma, 101%; in the assay with SW-620 colon, 101%; in the assay on MCF7 breast, 45.7%; in the assay on HCT-116 colon it was 98.5%. The figures for the growth in the assay on HCC-2998 colon and in the assay with KM12 colon were 102% and 101%, respectively.

Consider `COC(=O)[C@H]1CCCN1C(=O)[C@H]1CCCN1C(=O)[C@@H](Cc1c[nH]c2ccccc12)NC(=S)Nc1cc(C(F)(F)F)cc(C(F)(F)F)c1`, for which the growth in the assay on T-47D breast was 50.2%; in the assay on BT-549 breast it was 91.9%; in the assay with MDA-MB-435 melanoma it was 31.6%; with SW-620 colon, 64.2%; in the assay with MCF7 breast, 26.1%; in the assay on HCT-116 colon it was 39.5%. Moreover, the growth with HCC-2998 colon is 31.8%; in the assay with KM12 colon it was 37.2%.

In the case of `O=C(N/N=C(\CS(=O)(=O)c1ccccc1)c1cc2cc(Br)ccc2oc1=O)c1ccccc1`, the growth in the assay with T-47D breast was 94.1%; in the assay on BT-549 breast, 102%; with MDA-MB-435 melanoma, 100%; with SW-620 colon it was 102%; in the assay with MCF7 breast, 98.2%; in the assay on HCT-116 colon, 104%. The growth in the assay on HCC-2998 colon was 103%; with KM12 colon, 105%.

As for `C1CCC([PH+](C2CCCCC2)C2CCCCC2[PH+](C2CCCCC2)C2CCCCC2)CC1.O=C(C1[CH-]CCCC1)C1CCCC[N-]1.[Au]` (stereo unspecified), the growth in the assay with T-47D breast was 10.3%.

Turning to `COC(=O)c1c2c(c(C)[n+]([O-])c1C)C(=O)C=C(NCc1cccc(OC)c1)C2=O`, the growth is -43.9% (active) in the assay on T-47D breast; -95% (active) in the assay on BT-549 breast; -94.7% (active) with MDA-MB-435 melanoma; -41.2% (active) with SW-620 colon; -65.4% (active) in the assay with MCF7 breast; -60.1% (active) in the assay with HCT-116 colon. Besides, the growth in the assay with HCC-2998 colon was -64.7% (active); in the assay with KM12 colon, -21.1% (active).

`O=C1c2c(c3c4cc(Br)ccc4[nH]c3c3ccc4ccccc4c23)C(=O)N1O`: the growth was 69.3% in the assay with T-47D breast; 93.4% with BT-549 breast; 94.6% in the assay on MDA-MB-435 melanoma; 68.8% with SW-620 colon; 43.3% with MCF7 breast; 83.6% in the assay on HCT-116 colon. Besides, the growth is 95.1% in the assay with HCC-2998 colon and 87.5% in the assay on KM12 colon.

For the molecule `COc1cccc(C2C3=C(COC3=O)N(CCO)c3cc4c(cc32)CCC4)c1` (stereo unspecified), the growth in the assay on T-47D breast is 77.7%; in the assay with BT-549 breast, 1.24% (active); with MDA-MB-435 melanoma it was -32.7% (active); in the assay on SW-620 colon it was 18.8%; with MCF7 breast it was 9.39% (active); in the assay with HCT-116 colon, -9.32% (active). Moreover, the growth with HCC-2998 colon is -20.6% (active); in the assay on KM12 colon, -42.8% (active).

Consider `Cc1oc2c(c1C(=O)N1CC[C@@H](N)C1)C(=O)c1c(c(O)c3ccccc3c1O)C2=O`, for which the growth in the assay on T-47D breast was 61.8%; in the assay on BT-549 breast, 79%; in the assay with MDA-MB-435 melanoma it was 40.3%; in the assay with SW-620 colon, 3.53% (active); in the assay with MCF7 breast it was -1.04% (active); with HCT-116 colon it was 5.14% (active). Besides, the growth was 12.3% with HCC-2998 colon and 15.7% in the assay with KM12 colon.

As for `C=CCCCCCCCCC(=O)[O-].C=CCCCCCCCCC(=O)[O-].[Zn+2]`, the growth in the assay on T-47D breast is 112%.

As for `C[C@@H](Oc1cc(-c2cnn(C3CC4(CCNCC4)C3)c2)cnc1N)c1c(F)ccc(Cl)c1Cl`, the growth in the assay on T-47D breast is -27.9% (active); in the assay on BT-549 breast, 58.6%; with MDA-MB-435 melanoma it was -70.4% (active); in the assay on SW-620 colon, -46% (active); in the assay on MCF7 breast it was -34.6% (active); in the assay on HCT-116 colon, -22.5% (active). Also, in the assay with HCC-2998 colon, the growth is 6.25% (active).
